Experiments:
Assay in all cases: DAPPL (digital affinity profiling via proximity ligation, sequencing); 10 mM Tris-HCl pH 7.5, 50 mM NaCl, 1 mM DTT, 4% glycerol, room temperature, 30 min; GST-TFs on glutathione beads, 16-mer random dsDNA library, 0.1% formaldehyde crosslink after washing; high values mean tight binding
Details in all cases: protein: recombinant; tags: N-terminal GST; dsDNA, one strand shown
FLI1 = biological target: T1, FLI1 (Homo sapiens, UniProt Q01543 1-452)
T1 sequence: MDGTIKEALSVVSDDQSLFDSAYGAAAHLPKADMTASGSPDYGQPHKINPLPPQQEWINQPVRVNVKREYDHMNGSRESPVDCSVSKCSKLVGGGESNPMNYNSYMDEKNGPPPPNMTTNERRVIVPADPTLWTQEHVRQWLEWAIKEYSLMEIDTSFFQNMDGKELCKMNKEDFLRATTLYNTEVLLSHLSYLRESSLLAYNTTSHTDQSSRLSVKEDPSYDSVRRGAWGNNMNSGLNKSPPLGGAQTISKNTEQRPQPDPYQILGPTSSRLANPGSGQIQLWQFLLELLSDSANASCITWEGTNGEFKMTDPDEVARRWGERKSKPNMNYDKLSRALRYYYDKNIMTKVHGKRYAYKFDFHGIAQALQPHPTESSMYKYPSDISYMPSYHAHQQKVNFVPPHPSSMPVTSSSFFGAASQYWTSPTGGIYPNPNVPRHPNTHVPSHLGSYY
How it was run: (§1)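 Human transcription factors carrying a GST fusion were produced in yeast, bound to glutathione beads, tagged with DNA barcodes and pooled together with a tag-only sample. Each pool was held with 200 nmole of a random double-stranded 16-mer DNA library in Tris/NaCl/DTT/glycerol buffer for 30 min at room temperature, then washed, crosslinked in 0.1% formaldehyde, proximity-ligated with BsaI/T4 ligase (1 h, 37 °C), PCR-amplified and sequenced on an Illumina NextSeq500. Binding signal is the read frequency of each hexamer for a given factor divided by its frequency in the tag-only sample.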

ELK1 = biological target: T2, ELK1 (Homo sapiens, UniProt P19419 1-428)
T2 sequence: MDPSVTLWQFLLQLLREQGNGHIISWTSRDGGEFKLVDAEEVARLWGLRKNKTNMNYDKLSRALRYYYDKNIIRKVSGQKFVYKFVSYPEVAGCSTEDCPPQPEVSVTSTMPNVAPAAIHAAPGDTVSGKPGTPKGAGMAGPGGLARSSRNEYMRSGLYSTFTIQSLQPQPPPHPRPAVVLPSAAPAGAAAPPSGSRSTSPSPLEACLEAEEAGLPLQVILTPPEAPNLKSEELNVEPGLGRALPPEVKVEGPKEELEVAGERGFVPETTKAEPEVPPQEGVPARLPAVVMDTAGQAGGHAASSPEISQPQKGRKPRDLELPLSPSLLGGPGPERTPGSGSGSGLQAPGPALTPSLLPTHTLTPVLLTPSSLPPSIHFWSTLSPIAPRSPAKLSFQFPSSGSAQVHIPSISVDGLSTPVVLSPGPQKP
How it was run: as §1

GABPA = biological target: T3, GABPA (Homo sapiens, UniProt Q06546 1-454)
T3 sequence: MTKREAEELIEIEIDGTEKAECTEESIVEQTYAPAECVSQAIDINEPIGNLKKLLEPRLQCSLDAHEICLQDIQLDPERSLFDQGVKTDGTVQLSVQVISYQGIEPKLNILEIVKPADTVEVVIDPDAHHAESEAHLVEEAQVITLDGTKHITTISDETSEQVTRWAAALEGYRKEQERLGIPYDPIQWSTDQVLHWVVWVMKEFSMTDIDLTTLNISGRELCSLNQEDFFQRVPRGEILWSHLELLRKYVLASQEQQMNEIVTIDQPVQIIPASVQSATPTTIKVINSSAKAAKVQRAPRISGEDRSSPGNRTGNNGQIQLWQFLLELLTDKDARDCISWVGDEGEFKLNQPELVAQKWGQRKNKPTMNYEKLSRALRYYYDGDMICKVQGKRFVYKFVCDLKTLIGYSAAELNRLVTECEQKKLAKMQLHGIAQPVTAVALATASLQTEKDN
How it was run: as §1

EHF = biological target: T4, EHF (Homo sapiens, UniProt Q9NZC4 1-300)
T4 sequence: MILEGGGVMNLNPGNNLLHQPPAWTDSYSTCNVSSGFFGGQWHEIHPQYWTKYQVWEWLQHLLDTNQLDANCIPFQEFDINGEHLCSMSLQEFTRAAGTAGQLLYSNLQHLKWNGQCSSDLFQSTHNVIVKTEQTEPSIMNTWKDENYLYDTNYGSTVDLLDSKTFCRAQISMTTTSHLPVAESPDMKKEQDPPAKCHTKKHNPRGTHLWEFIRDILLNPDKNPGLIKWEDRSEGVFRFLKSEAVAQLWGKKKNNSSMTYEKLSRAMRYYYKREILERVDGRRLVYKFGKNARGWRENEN
How it was run: as §1

SPI1 = SPI1 (Homo sapiens, UniProt P17947 1-270)
How it was run: as §1

ELK3 = biological target: T5, ELK3 (Homo sapiens, UniProt P41970 1-407)
T5 sequence: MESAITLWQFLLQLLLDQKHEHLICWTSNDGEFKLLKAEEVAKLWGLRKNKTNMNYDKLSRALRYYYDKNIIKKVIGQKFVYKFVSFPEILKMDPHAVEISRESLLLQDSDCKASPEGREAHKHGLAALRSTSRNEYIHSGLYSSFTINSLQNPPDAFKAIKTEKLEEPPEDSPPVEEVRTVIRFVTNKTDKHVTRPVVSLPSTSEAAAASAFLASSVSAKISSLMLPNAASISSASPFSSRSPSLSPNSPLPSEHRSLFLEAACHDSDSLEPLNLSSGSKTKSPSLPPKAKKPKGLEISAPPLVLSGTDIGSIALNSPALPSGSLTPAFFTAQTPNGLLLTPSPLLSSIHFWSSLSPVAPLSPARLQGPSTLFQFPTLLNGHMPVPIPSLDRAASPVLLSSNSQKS
How it was run: as §1

ETV5 = ETV5 (Homo sapiens, UniProt P41161 1-510)
Sequence of ETV5 (P41161 whole entry): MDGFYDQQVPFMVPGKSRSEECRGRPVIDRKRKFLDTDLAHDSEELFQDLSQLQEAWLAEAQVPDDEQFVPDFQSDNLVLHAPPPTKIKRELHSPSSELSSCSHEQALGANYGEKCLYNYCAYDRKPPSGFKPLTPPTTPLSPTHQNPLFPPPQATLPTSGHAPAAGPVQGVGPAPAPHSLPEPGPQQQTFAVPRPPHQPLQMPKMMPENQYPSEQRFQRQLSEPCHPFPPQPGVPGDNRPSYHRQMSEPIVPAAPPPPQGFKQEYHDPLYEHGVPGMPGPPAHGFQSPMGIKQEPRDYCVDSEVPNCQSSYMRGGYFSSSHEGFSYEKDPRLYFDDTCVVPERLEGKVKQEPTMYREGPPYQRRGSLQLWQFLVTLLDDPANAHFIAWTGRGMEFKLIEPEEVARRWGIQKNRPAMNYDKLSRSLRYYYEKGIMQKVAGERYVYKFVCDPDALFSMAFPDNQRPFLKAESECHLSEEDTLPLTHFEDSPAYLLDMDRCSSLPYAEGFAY
How it was run: as §1

SPIC = biological target: T6, SPIC (Homo sapiens, UniProt Q8N5J4 1-248)
T6 sequence: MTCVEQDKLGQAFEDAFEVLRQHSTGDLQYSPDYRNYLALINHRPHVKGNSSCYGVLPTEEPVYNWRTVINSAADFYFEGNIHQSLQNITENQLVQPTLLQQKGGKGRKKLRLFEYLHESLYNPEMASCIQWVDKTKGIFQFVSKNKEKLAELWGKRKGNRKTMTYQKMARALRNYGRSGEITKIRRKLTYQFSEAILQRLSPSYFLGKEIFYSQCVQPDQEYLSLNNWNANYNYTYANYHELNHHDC
How it was run: as §1

ERF = biological target: T7, ERF (Homo sapiens, UniProt P50548 1-548)
T7 sequence: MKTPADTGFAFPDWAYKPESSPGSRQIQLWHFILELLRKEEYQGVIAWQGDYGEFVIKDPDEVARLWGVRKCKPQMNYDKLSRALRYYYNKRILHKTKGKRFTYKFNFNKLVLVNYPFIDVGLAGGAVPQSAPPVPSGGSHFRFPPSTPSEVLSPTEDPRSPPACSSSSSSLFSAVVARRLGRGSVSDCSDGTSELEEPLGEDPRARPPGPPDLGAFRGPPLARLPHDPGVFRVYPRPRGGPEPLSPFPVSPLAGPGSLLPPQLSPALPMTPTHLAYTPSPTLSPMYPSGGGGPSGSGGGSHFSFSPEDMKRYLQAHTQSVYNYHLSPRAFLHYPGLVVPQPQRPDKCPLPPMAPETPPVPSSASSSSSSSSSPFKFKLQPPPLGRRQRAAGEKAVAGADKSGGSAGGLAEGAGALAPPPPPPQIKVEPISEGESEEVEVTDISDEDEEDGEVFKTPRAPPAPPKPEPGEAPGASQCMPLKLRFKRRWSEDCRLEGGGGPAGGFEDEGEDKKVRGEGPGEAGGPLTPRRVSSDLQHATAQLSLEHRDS
How it was run: as §1

ETS2 = biological target: T8, ETS2 (Homo sapiens, UniProt P15036 1-469)
T8 sequence: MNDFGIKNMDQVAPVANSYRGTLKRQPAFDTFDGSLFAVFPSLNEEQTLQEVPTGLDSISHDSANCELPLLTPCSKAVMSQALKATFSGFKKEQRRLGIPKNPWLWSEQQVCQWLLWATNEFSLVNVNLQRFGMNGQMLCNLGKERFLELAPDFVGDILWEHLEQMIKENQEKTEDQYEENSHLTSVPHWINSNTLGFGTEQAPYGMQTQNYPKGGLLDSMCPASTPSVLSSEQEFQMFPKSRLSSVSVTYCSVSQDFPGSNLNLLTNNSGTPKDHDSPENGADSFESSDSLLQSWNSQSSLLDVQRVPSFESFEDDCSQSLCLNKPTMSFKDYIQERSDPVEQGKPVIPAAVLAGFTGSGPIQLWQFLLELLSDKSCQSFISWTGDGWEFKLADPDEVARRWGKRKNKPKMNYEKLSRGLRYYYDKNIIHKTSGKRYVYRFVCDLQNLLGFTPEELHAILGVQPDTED
How it was run: as §1

ERG = biological target: T9, ERG (Homo sapiens, UniProt P11308 1-479)
T9 sequence: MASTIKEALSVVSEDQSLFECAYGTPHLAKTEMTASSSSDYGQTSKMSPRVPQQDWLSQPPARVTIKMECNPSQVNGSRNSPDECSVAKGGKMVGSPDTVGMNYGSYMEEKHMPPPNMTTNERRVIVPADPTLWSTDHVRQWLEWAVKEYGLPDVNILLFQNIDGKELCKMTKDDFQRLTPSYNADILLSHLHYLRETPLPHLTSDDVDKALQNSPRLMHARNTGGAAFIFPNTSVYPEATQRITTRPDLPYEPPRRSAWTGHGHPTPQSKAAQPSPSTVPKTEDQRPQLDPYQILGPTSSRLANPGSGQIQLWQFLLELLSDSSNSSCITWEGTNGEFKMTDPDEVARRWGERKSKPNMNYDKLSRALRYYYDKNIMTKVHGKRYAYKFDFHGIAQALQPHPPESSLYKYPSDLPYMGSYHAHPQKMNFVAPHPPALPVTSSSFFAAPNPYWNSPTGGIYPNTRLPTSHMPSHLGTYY
How it was run: as §1

ELF1 = ELF1 (Homo sapiens, UniProt P32519 1-619)
Sequence of ELF1 (P32519 whole entry): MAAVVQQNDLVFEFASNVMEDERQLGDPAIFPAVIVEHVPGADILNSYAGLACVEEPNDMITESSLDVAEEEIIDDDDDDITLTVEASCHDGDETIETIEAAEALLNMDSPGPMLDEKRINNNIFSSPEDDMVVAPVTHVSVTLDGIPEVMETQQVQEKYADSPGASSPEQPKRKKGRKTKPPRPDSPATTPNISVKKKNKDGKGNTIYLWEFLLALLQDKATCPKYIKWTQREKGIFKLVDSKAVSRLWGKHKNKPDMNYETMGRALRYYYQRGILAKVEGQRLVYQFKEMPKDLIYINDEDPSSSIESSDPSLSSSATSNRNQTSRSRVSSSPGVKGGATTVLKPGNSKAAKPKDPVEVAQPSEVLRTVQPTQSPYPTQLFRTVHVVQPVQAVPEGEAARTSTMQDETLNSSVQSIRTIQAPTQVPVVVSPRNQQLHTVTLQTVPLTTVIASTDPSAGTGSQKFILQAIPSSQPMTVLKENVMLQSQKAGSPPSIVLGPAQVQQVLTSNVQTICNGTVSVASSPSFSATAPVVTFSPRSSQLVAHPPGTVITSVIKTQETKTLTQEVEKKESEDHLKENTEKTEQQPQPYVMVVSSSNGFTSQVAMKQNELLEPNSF
How it was run: as §1

SPIB = SPIB (Homo sapiens, UniProt Q01892 1-262)
Sequence of SPIB (Q01892 whole entry): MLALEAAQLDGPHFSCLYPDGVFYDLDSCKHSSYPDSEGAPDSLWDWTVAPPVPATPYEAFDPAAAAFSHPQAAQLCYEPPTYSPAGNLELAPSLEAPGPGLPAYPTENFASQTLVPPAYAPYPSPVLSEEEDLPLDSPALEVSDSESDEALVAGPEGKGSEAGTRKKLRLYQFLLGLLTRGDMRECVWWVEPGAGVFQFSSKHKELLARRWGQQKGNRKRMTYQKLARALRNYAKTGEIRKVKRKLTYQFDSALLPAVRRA
How it was run: as §1

FEV = biological target: T10, FEV (Homo sapiens, UniProt Q99581 1-238)
T10 sequence: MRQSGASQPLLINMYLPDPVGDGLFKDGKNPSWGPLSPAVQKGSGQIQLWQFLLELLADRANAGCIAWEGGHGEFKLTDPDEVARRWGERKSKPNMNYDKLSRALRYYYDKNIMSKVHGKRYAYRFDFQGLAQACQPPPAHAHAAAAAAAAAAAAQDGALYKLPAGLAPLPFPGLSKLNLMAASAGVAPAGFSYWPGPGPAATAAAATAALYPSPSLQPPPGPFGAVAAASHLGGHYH
How it was run: as §1

ELF4 = ELF4 (Homo sapiens, UniProt Q99607 1-663)
Sequence of ELF4 (Q99607 whole entry): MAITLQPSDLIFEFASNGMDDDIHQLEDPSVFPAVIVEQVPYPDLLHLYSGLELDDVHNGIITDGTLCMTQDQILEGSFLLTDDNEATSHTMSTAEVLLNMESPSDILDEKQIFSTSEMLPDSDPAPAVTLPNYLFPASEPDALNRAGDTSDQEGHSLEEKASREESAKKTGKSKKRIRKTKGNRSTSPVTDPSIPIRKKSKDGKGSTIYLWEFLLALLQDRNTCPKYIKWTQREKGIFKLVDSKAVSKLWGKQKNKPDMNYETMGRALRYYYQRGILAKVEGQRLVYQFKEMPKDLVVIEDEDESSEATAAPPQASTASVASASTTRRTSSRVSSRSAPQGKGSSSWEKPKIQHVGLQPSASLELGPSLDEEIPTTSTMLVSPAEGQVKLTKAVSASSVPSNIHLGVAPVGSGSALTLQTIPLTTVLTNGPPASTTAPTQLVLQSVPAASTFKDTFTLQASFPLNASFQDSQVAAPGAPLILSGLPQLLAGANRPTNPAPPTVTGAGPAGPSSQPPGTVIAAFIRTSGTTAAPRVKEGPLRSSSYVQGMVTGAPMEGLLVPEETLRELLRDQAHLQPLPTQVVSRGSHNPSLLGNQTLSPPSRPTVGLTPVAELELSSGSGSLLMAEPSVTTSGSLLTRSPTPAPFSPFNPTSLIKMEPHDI
How it was run: as §1

ETV1 = ETV1 (Homo sapiens, UniProt P50549 1-477)
Sequence of ETV1 (P50549 whole entry): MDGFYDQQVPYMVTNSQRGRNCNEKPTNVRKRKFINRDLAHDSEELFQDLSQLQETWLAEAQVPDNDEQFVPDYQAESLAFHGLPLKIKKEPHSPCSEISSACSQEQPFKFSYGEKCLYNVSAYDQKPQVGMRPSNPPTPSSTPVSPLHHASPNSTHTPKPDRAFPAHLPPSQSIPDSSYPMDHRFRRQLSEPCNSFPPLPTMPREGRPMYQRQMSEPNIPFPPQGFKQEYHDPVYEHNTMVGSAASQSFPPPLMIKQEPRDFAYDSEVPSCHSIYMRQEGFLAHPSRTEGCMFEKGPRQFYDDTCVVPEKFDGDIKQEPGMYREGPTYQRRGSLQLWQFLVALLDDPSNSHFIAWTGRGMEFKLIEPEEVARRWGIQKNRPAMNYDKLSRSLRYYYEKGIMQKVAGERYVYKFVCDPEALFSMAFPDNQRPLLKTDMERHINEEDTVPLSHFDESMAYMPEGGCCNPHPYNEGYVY
How it was run: as §1

ETV3L = biological target: T11, ETV3L (Homo sapiens, UniProt Q6ZN32 1-361)
T11 sequence: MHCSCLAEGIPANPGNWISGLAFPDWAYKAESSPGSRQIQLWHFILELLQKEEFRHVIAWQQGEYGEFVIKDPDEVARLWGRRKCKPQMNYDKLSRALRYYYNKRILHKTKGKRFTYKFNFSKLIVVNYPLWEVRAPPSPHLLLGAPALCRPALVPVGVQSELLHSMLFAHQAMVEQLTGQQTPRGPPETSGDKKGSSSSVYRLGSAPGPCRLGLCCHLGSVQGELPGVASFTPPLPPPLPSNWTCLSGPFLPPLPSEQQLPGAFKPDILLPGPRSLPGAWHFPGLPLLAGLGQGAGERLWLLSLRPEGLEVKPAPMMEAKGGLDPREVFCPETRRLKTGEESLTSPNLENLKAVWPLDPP
How it was run: as §1

ETV3 = biological target: T12, ETV3 (Homo sapiens, UniProt P41162-2 1-143)
T12 sequence: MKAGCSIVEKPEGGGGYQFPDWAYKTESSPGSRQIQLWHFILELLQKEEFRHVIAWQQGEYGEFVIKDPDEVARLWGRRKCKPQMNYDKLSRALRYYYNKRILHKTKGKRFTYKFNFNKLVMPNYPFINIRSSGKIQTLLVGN
How it was run: as §1

ETV6 = ETV6 (Homo sapiens, UniProt P41212 1-452)
Sequence of ETV6 (P41212 whole entry): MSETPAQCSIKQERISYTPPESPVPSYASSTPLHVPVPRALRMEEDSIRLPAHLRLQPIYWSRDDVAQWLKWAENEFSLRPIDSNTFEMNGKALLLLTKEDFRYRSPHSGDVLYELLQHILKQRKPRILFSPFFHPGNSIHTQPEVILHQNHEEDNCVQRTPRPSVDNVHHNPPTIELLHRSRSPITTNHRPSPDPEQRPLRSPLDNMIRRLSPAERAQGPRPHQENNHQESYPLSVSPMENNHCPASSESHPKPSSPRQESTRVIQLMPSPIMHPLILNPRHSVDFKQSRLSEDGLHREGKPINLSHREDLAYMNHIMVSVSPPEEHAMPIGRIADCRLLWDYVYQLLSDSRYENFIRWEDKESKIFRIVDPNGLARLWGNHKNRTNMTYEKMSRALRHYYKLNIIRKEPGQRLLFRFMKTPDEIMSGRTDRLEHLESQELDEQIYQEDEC
How it was run: as §1

Sequence	binding signal (FLI1)	binding signal (ELK1)	binding signal (GABPA)	binding signal (EHF)	binding signal (SPI1)	binding signal (ELK3)	binding signal (ETV5)	binding signal (SPIC)	binding signal (ERF)	binding signal (ETS2)	binding signal (ERG)	binding signal (ELF1)	binding signal (SPIB)	binding signal (FEV)	binding signal (ELF4)	binding signal (ETV1)	binding signal (ETV3L)	binding signal (ETV3)	binding signal (ETV6)
ATAGCG	1.08 fold enrichment (6-mer frequency, TF over GST control)	1.03 fold enrichment (6-mer frequency, TF over GST control)	1.01 fold enrichment (6-mer frequency, TF over GST control)	1.05 fold enrichment (6-mer frequency, TF over GST control)	1.07 fold enrichment (6-mer frequency, TF over GST control)	1.05 fold enrichment (6-mer frequency, TF over GST control)	1.04 fold enrichment (6-mer frequency, TF over GST control)	1.03 fold enrichment (6-mer frequency, TF over GST control)	1.1 fold enrichment (6-mer frequency, TF over GST control)	1 fold enrichment (6-mer frequency, TF over GST control)	–	–	–	–	–	–	–	–	–
CATCAT	1.06 fold enrichment (6-mer frequency, TF over GST control)	1.06 fold enrichment (6-mer frequency, TF over GST control)	1.09 fold enrichment (6-mer frequency, TF over GST control)	1.07 fold enrichment (6-mer frequency, TF over GST control)	1.11 fold enrichment (6-mer frequency, TF over GST control)	–	1.09 fold enrichment (6-mer frequency, TF over GST control)	–	1.1 fold enrichment (6-mer frequency, TF over GST control)	1.08 fold enrichment (6-mer frequency, TF over GST control)	1.08 fold enrichment (6-mer frequency, TF over GST control)	1.15 fold enrichment (6-mer frequency, TF over GST control)	1.09 fold enrichment (6-mer frequency, TF over GST control)	1.09 fold enrichment (6-mer frequency, TF over GST control)	1.07 fold enrichment (6-mer frequency, TF over GST control)	1.07 fold enrichment (6-mer frequency, TF over GST control)	1.07 fold enrichment (6-mer frequency, TF over GST control)	1.08 fold enrichment (6-mer frequency, TF over GST control)	1.05 fold enrichment (6-mer frequency, TF over GST control)
